The target in the assay is T1, USP38, Q8NB14.
T1 chain: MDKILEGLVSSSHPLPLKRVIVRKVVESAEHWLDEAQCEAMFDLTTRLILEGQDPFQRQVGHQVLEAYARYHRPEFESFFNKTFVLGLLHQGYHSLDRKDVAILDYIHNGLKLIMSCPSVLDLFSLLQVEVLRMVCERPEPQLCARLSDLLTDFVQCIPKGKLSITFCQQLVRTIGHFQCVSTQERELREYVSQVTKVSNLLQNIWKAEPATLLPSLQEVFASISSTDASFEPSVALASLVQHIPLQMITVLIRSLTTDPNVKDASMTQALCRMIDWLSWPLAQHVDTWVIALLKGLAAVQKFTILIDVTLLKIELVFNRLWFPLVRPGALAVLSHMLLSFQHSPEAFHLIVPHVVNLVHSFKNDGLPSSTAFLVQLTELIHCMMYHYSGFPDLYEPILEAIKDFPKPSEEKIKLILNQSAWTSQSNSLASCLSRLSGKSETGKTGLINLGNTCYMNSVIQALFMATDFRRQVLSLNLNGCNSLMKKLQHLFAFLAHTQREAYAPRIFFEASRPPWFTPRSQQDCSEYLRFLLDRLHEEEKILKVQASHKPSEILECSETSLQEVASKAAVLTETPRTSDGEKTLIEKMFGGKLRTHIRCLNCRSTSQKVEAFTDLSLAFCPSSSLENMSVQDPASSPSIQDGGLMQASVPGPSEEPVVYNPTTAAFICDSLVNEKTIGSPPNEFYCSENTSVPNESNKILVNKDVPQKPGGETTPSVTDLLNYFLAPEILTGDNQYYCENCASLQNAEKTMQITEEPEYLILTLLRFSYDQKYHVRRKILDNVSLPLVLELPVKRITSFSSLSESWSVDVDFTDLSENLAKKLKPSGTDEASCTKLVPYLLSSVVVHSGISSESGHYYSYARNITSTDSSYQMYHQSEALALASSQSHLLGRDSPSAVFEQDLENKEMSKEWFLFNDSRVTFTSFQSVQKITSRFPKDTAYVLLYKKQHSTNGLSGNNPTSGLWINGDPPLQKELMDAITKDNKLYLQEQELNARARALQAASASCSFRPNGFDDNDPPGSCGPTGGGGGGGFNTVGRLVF
The experiment in a line: median log2 fold change of GCK-ALFA target abundance (FLAG IP / Myc IP barcode read proportion) (log2 ratio); each designed protein is fused to an ALFA-tag nanobody in HEK293 cells to bring the named protein to FLAG-tagged glucokinase (GCK); Myc marks an untargeted standard; higher = target protein stabilised (more abundant). Conditions: target protein: 3xFLAG-MCP-GCK-ALFA reporter; HEK293 landing pad (RPLP). In a few lines:
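Binders fused to an ALFA nanobody were recombined as a library into HEK293 landing-pad cells, which were induced with 2 μg mL^−1 doxycycline and then transfected to express a FLAG-tagged target and a Myc-tagged standard. After 48 h, circular RNA barcodes recovered by anti-FLAG and anti-Myc immunoprecipitation of lysates were reverse transcribed, amplified and sequenced. Each binder's target abundance is the median log2 ratio of FLAG to Myc barcode read proportions, from barcodes present at ≥10^−7 in both replicates, binders carrying ≥3 barcodes per replicate, a 10^−6 pseudocount and pooled replicates.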

The record followed here is the supplement of paper PMC12632987.

B1: usp_38_diff_out_18_14_333 (protein)
chain: SSELEEQLISNFKSLTEEVKRDTERTLEIVEKLKDDPDAALALLDTRIQALEGVAKYAKEVKKEAEENGNEELKAAAEELLKAAEEAIKKLKEKRKELKA
For B1, the “median log2 fold change” value was -0.013.

B2: usp_38_diff_out_18_14_346 (protein)
chain: DEELAKQLKEQFESLTKEVEENTKRLKEIVEKLKDDPESALSLLETRIQALEGVIKYAEEEKKRAKAAGFEELAAAAEKLIKAAKAAKEEAEKLKKELKA
B2: the “median log2 fold change” value was -0.0584.

B3: usp_38_diff_out_18_14_340 (protein)
chain: SDELAKATLANLKTLTEEVKKVTERTEKIIKKLADDPEAAKSLLDTRKQAYQGVITYAKEVAEEAKAAGYKELLAAAEELKKAAEEALKTLEKLEKELKA
Take B3: the “median log2 fold change” value is -0.499.

B4: usp_38_diff_out_18_14_339 (protein)
chain: SSELAEAELSNLKSLTEEVKKVTERTEKIIEKLKDDPESAKSLLETRRQAYEGVIKYADEVLKRAEEEGYEELAKAAKELRDEAEKALERLEKLEKELEK
As for B4, the “median log2 fold change” value is 0.0814.

B5: usp_38_diff_out_18_14_335 (protein)
chain: SEELTAATLANVKTLLEDVKKVTERTKKIVAKLKDDPESATSLLESRIQAYEGVIKYAEETLEEAKKAGDKELAAAAKELIKAAKEAKEEFEKLLAELKA
For the molecule B5, the “median log2 fold change” value was -0.351.

B6: usp_38_diff_out_18_14_332 (protein)
chain: SEELTEQIISNLEKLTKDVKENTARTLKIVEKLKDDPESALSLLDTRIQALKGVEKYAKEVLEEAKKEGNKKLEEAAEKLLKEAKAAIKTLEEKRAALKA
Take B6: the “median log2 fold change” value was found to be 0.139.

B7: usp_38_diff_out_18_14_331 (protein)
chain: SEELRKAKLDNLKLLTKEVKEDTERTLRILERLRGDPEAARSLIDTRIQALEGVIKYAEEVKKEAEEAGDEELAKAAEELKKAAEEAKRRLEEARRRLEA
As to B7, the “median log2 fold change” value came out at 0.193.

B8: usp_38_diff_out_18_14_329 (protein)
chain: SEELREAILSNLKSLKKEVEKVTERTLKVLEKLKDDPESAKSLIDTRKQALDGVIKYAEEVEKEAEAAGDEETAKAAKELKKAAKEAKAKLEEAEKKLKE
As for B8, the “median log2 fold change” value is -0.556.

B9: usp_38_diff_out_18_14_330 (protein)
chain: SEELRKAKLSNLKSLKAEVEEVTARTLRVVERLRGDPESARALLDTRIQALDGVIKYAEEVAKEAKAAGDEELAKAAEELKEAARAARARLEAAAAALAA
On to B9, for which the “median log2 fold change” value worked out at 0.0025.

B10: usp_38_diff_out_18_14_343 (protein)
chain: SEELAEAELANLKSLKEEVKRVTERTKKIIEKLKDDPEAALSLLDTRIQAYKGVIKYAEEVLKEAKKAGYEELAKAAEELKKAAEEALKELERLRKELEA
In the case of B10, the “median log2 fold change” value is -0.329.

B11: usp_38_diff_out_18_14_337 (protein)
chain: SEELRQQLLENLKSLTEEVKKEKERTLKIIEKLKDDPESALSLLDTRIQALDGVIKYAKEVAKEAKEEGDKELLEAAEKLIKEAEKAKKELEKKRAELKA
For B11, the “median log2 fold change” value came out at 0.0476.

B12: usp_38_diff_out_18_14_334 (protein)
chain: AAELRAATKANLKTLTAEVKENTERTLRIVDKLKDDPESALSLLDTRIQALKGVAKYAQEVKKEAEEAGDAELKAAAEALLKAAKAAIEELEKRRKELKE
In the case of B12, the “median log2 fold change” value amounted to 0.0876.

B13: usp_38_diff_out_18_14_341 (protein)
chain: SAELAAATLANLKSLTAEVKEVTARTEKIVEKLKDDPEAALSLLDTRKQAYEGVITYAEEVAKEAKAAGDAELEAAAKELKKAAEEALAKMEKLRAELKA
Regarding B13, the “median log2 fold change” value turned out to be 0.0312.

B14: usp_38_diff_out_18_14_336 (protein)
chain: SEELRKAEIENLKTLLKEVKKDTERTIKIVEKLKDDKDSATSLLETRIQAYEGVIKYAEELKERAKKEGDKELIAAAEELIKAAKEAKEKLKELLKKLKA
B14: the “median log2 fold change” value was -0.177.

B15: usp_38_diff_out_18_14_344 (protein)
chain: SEELRKATKSNLESLKKDVKEVTERTKKIVAKLKDDPESALSLLETRIQALEGVIKYAEETLKEAEEEGDEELKKAAEELKKEAEEAKAEFEALLAALKA
For B15, the “median log2 fold change” value was 0.232.

B16: usp_38_diff_out_18_14_345 (protein)
chain: GEELEEQIKANLELLTKEVKENTERLVKILEKLKDDPESALSLIDTRLQALNGVKAYAEEELKRAKERGNEELKKAAEELIKAAEEAIKTLEELRKKLKA
On to B16, for which the “median log2 fold change” value was -0.0272.
